The text below walks through data of PubChem BioAssay (EPA / NIEHS).

Values joined by “and” are separate entries in the source; they are usually repeats but may differ in a detail not shown here. Identical values can stand only once. Results filed as inconclusive are left out. Active and inactive are the calls of the source. How the source made its calls: active means hit-call score of the fitted dose curve at least 0.9, where 1 is the maximum; inconclusive means response in the unintended direction; inactive means score below 0.9.

What is called AC50 is the midpoint of the concentration-response curve, whichever way the signal moves.

Chain of Glucocorticoid receptor (Homo sapiens) (P04150 whole entry, looked up): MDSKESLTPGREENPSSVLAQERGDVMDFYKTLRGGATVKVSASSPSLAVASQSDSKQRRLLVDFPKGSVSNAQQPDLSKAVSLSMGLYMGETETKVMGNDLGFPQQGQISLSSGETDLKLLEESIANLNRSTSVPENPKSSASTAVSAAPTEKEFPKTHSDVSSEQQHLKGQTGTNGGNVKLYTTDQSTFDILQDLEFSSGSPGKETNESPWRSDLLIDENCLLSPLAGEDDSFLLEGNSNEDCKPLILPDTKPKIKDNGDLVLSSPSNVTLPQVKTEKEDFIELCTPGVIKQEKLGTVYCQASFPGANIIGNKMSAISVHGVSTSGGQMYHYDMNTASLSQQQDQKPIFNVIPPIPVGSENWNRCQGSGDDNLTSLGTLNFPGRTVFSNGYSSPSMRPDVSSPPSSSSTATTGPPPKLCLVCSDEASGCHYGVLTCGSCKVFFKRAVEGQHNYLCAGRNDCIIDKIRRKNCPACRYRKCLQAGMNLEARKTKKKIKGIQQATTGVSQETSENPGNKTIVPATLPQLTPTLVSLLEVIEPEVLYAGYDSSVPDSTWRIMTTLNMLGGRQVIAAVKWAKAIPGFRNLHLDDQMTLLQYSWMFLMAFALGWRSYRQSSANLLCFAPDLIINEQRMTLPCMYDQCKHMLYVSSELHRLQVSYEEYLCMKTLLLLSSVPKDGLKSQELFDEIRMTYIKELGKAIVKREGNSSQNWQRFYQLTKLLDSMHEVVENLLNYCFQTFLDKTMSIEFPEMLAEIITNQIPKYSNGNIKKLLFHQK
Chain of human Thyroid Receptor Alpha (TRa), THRA (gene 7067) (P10827 whole entry, looked up): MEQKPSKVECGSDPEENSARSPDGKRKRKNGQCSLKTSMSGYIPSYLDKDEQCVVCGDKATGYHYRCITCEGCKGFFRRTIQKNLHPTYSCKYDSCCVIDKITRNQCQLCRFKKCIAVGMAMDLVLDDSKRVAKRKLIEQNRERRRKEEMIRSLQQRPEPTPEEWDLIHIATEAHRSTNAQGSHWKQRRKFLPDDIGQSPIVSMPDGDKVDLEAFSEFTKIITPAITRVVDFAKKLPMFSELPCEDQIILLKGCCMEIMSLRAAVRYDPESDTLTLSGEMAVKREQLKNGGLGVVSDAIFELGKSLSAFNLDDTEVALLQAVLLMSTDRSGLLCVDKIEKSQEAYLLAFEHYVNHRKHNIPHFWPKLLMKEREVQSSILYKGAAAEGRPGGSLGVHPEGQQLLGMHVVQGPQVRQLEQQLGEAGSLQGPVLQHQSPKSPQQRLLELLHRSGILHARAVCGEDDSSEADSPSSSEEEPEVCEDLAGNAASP
Chain of Nuclear receptor subfamily 1 group I member 2 (Homo sapiens) (O75469 whole entry, looked up): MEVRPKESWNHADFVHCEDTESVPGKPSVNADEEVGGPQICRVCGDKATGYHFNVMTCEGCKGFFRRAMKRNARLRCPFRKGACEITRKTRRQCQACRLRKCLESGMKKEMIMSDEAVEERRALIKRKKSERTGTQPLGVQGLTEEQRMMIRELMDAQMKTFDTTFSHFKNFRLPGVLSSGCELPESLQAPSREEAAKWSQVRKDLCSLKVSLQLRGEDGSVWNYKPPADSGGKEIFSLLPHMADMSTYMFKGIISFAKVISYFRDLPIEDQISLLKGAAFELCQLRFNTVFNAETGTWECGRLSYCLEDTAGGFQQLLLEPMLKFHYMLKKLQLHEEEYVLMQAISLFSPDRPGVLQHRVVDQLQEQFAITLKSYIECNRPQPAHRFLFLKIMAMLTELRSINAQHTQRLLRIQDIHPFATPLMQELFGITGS

The first test deals with human Thyroid Receptor Alpha (TRa), THRA (gene 7067) (UniProt P10827). The test is described as follows: NVS_NR_hTRa_Antagonist: NovaScreen (NVS) Nuclear Receptor Binding Assay for human Thyroid Receptor Alpha Antagonism (TRa) (AID 2283362). The method in brief:
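Cell-free binding assay on extracted receptor protein, read 1 h after chemical dosing by AlphaLISA chemiluminescence; loss of signal relative to DMSO baseline marks antagonism. Primary screen ran in duplicate at 25 uM, with concentration series for actives.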
On to `Cc1cc(Cc2ccc(N)c(C)c2)ccc1N`, for which the compound was classed as inactive.
For `O=C1NC(=O)C(c2ccccc2)(c2ccccc2)N1`, the call was inactive.
As to `CCN(CC)CCOc1ccc(C(=C(Cl)c2ccccc2)c2ccccc2)cc1`, the concentration at half-maximal activity (AC50) was 14.9 µM (active) and 12.2 µM (active) and 16.3 µM (active).

The next test has as its target Glucocorticoid receptor (Homo sapiens) (UniProt P04150). Briefly: NVS_NR_hGR: NovaScreen (NVS) Nuclear Receptor Binding Assay for human Glucocorticoid Receptor (GR) (AID 2283363).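 On AC50: activity is loss of specific radioligand binding signal relative to DMSO.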 The method in brief: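 Cell-free radioligand displacement assay on extracted human GR, read 16 h after dosing by filter-based scintillation counting. Screened in duplicate at 25 uM, then concentration series for actives; loss of signal versus DMSO baseline.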
Regarding `CCCCc1nc2cccnc2n1Cc1ccc(-c2ccccc2-c2nnn[nH]2)cc1`, the compound was called inactive.
On the same count and under the same terms, in the case of `CCCCC(CC)COP(=O)(OCC(CC)CCCC)OCC(CC)CCCC` (stereo not given) it was “inactive”; in that of `S=c1[nH]c2ccccc2s1`, “inactive”; in that of `Cc1cc(Cc2ccc(N)c(C)c2)ccc1N`, “inactive”.
`O=Cc1ccccc1C=O`: the AC50 is 6.78 µM (active).

Another test has as its target Nuclear receptor subfamily 1 group I member 2 (Homo sapiens) (UniProt O75469). The test is described as follows: NVS_NR_hPXR: NovaScreen (NVS) Nuclear Receptor Binding Assay for human Pregnane X Receptor (PXR) (AID 2283365).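 Further: a drop in FRET signal versus DMSO baseline means the compound binds.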 The method in brief: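 Cell-free binding assay with extracted human PXR protein, read by TR-FRET 2 h after dosing; loss of signal relative to DMSO baseline indicates binding. Primary screen at 25 uM in duplicate, actives retested in concentration series.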
For `CC(=O)CC(c1ccccc1)c1c(O)c2ccccc2oc1=O` (stereo not given), the result was inactive.
On the same count and under the same terms, in the case of `CC(=O)[C@@]1(O)CC[C@H]2[C@@H]3CCC4=CC(=O)CC[C@]4(C)[C@H]3CC[C@@]21C` it was “inactive”; in that of `CSc1ccc(Oc2ccc(S(N)(=O)=O)cc2CN(C)C)cc1C`, “inactive”; in that of `O=C1NC(=O)C(c2ccccc2)(c2ccccc2)N1`, “inactive”.
On to `CCN(CC)CCOc1ccc(C(=C(Cl)c2ccccc2)c2ccccc2)cc1`, for which the AC50 is 3.15 µM (active) and 3.46 µM (active) and 3.72 µM (active).
The same measure, in the same setting: in the case of `CC(C)OC(=O)C(C)(C)Oc1ccc(C(=O)c2ccc(Cl)cc2)cc1` it was 41.2 µM (active); in that of `COc1ccc(OC(F)(F)F)cc1CN[C@H]1CCCN[C@H]1c1ccccc1`, 7.41 µM (active).
